Test results: PubChem BioAssay (NCI)
Values joined by “and” are separate entries in the source; they are usually repeats but may differ in a detail not shown here. Identical values can stand only once. The panel holds about 83,000 compounds, 20% with a hit somewhere; the sample as a whole holds those more often.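 Note: values are percent growth. 100 is the growth of untreated cells, values between 100 and 0 indicate rising inhibition; between -100 and 0 indicates cell death.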 Active and inactive are the calls of the source. How the source made its calls: active means growth percent below 10; inactive means the rest.

Columns and labels:
Test in all cases: NCI-60 one-dose screen, 48 h (100 = growth as untreated, 0 = no growth, -100 = all killed)
[1] = system: MCF7 breast
[2] = system: RPMI-8226 leukemia; details: 10 µM
[3] = system: OVCAR-8 ovarian; details: 10 µM
[4] = system: OVCAR-5 ovarian; details: 10 µM
[5] = system: OVCAR-4 ovarian; details: 10 µM
[6] = system: SK-OV-3 ovarian; details: 10 µM
[7] = system: IGROV1 ovarian; details: 10 µM
[8] = system: HS 578T breast; details: 10 µM
[9] = system: NCI/ADR-RES ovarian; details: 10 µM
[10] = system: T-47D breast; details: 10 µM
[11] = system: BT-549 breast; details: 10 µM
[12] = system: MDA-MB-435 melanoma; details: 10 µM
[13] = system: SW-620 colon; details: 10 µM
[14] = system: HCT-116 colon; details: 10 µM
[15] = system: KM12 colon; details: 10 µM
[16] = system: HCC-2998 colon; details: 10 µM
[17] = system: OVCAR-3 ovarian; details: 10 µM

Measured: growth

Clc1c(Cl)c(Cl)c2c(nnn2C2CCCO2)c1Cl (stereo unspecified)
active: [1]; 100 µM 3.55% and -84.2%

CCC(=O)Oc1ccc(/C=N/NC(N)=S)nc1
inactive: [2] 50.3% | [3] 23.5% | [4] 108% | [5] 56.2% | [6] 78% | [7] 45% | [8] 117% | [9] 25.1% | [10] 35.7% | [11] 51.2% | [12] 54.9% | [13] 49.5% | [1]; 10 µM 22.5% | [14] 42% | [15] 60.5%

CO[C@@]12[C@H](COC(N)=O)C3=C(C(=O)C(C)=C(N)C3=O)N1C[C@@H]1N[C@@H]12
active: [1]; 25 µM -17.6% and -61.3%

O=C1C(Cl)=C(Cl)C(Cl)(Cl)C(Cl)C1(Cl)Cl (stereo unspecified)
inactive: [2] 98.1% | [3] 106% | [4] 102% | [6] 103% | [7] 90.9% | [8] 109% | [9] 104% | [10] 91.9% | [11] 96.4% | [12] 111% | [13] 105% | [1]; 10 µM 96.8% | [14] 102% | [16] 106% | [15] 109%

COc1ccc(N)c2c1C(=O)c1ccccc1C2=O
inactive: [2] 88.9% | [3] 95.7% | [4] 103% | [5] 109% | [6] 89.4% | [7] 88.7% | [8] 107% | [9] 110% | [10] 81.9% | [12] 108% | [13] 106% | [1]; 10 µM 95.2% | [14] 102% | [16] 105% | [15] 102%

COc1cc(N)ccc1Nc1c2ccccc2nc2ccccc12
active: [5] 5.09% | [13] 4.74% | [14] -88.5%
inactive: [3] 66.1% | [4] 110% | [6] 93.9% | [7] 60.8% | [8] 102% | [9] 92.7% | [10] 92.3% | [11] 90% | [12] 87.9% | [1]; 10 µM 12.5% | [16] 94.8% | [15] 36.2%

COc1cc2c(cc1C[N+](C)(C)CSc1ccccc1)-c1ccccc1CC2
active: [1]; 100 µM -75.8% and -73.3%

Nc1nc(N)c2cc(Sc3ccc4ccccc4c3)ccc2n1
active: [2] -11.9% | [16] -39.4%
inactive: [3] 34.8% | [4] 50.5% | [6] 62.3% | [7] 27.8% | [8] 61.7% | [9] 43.9% | [10] 45.8% | [11] 67.4% | [12] 33.8% | [13] 18.9% | [1]; 10 µM 25.2% | [14] 15.4% | [15] 23.8%

O=Nc1ccc(Nc2ccccc2)cc1
inactive: [2] 27.1% | [3] 66.4% | [4] 103% | [5] 57.3% | [6] 108% | [7] 102% | [8] 111% | [9] 87.9% | [10] 63.2% | [11] 78.8% | [12] 83.6% | [13] 70.1% | [1]; 10 µM 67.2% | [14] 78.4% | [16] 93.8% | [15] 93.3%

Cc1c(-c2ccccc2)[nH]c2ccccc12
inactive: [2] 88.3% | [3] 105% | [4] 99% | [5] 96.7% | [7] 103% | [8] 102% | [9] 105% | [10] 92.4% | [12] 111% | [13] 99.3% | [1]; 10 µM 79.7% | [14] 113% | [16] 102% | [15] 103%

S=C1SCN(CCc2ccccc2)CN1CCc1ccccc1
inactive: [2] 55.8% | [3] 100% | [4] 112% | [7] 105% | [17] 116% | [8] 105% | [9] 102% | [10] 70.8% | [11] 129% | [12] 98.6% | [13] 89.4% | [1]; 10 µM 40.7% | [14] 102% | [16] 101% | [15] 96.8%

O=C(CCc1ccccc1)ON1C(=S)C(c2ccccc2)(c2ccccc2)N=C1Sc1ccccc1
active: [1]; 100 µM 1.09% and 4.44%

O=S(=O)(c1cc(Cl)ccc1O)c1cc(Cl)ccc1O
inactive: [2] 51.2% | [3] 83.7% | [4] 116% | [5] 85.3% | [6] 78.4% | [7] 83.5% | [8] 65.6% | [9] 91.9% | [10] 67% | [12] 93.4% | [13] 86.3% | [1]; 10 µM 92.9% | [14] 77.1% | [16] 99.5% | [15] 98.1%

N#CC(=S)Nc1cccc(Cl)c1
active: [1]; 100 µM 0.126% and -100%

Cc1cc(Cl)ccc1NC(=O)/C(Cl)=C1/Sc2ccccc2NC1=O
inactive: [2] 69.4% | [4] 93.5% | [5] 89.8% | [6] 103% | [7] 68.7% | [17] 95.4% | [8] 122% | [9] 87.6% | [10] 50.3% | [11] 115% | [12] 99.7% | [13] 113% | [1]; 10 µM 70.8% | [14] 76.7% | [16] 119% | [15] 96.4%
